Screens from PubChem.
CCT modulator: changes cytosolic chaperonin activity | purified chaperonin ATPase assay, HTRF ADP detection, 30 min | activity change, % (concentration not given with the values), hits read low | hit rate 0.3% among 360,000; in the data active means activity change below about -30%; further: on the % scale 0 is the no-effect control and ±100 the full control effect
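First, chaperonin was dispensed at 40 nM or 20 nM final depending on batch activity. Next, compounds were pinned at 76 uM and ATP added at 10 uM. After 30 min at 37 °C, ADP detection reagents ran 30 min at ambient temperature.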
TDP43 rescue: inhibitors of TDP-43 toxicity in yeast. TDP-43 expressing yeast growth rescue, BacTiter-Glo, 24 h. Potency, µM (titrated, usually from 46.1 µM), inactives show at the highest dose growth rescue (activation), hits mostly activators. hit rate 1.8% among 410,000; further: potency means the concentration at half of the fitted maximal effect; % of control where 0% means no effect; nearly all actives have a fitted effect of over 50% in size
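Yeast cells expressing TDP-43 under galactose induction are exposed to compounds for 24 hr at 30 deg C. BacTiter-Glo luminescence measures growth, so protective compounds score as activators.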
MmCpn inh: inhibitors of Methanococcus maripaludis chaperonin TRiC (MmCpn); purified Mm-Cpn ATPase, ADP Transcreener TR-FRET; Potency, µM (highest dose often 76.9 µM), without a hit: at the top dose activity, negative = inhibition, hits mostly inhibitors; hit rate 0.031% among 330,000; AID 504842; further: potency means the concentration at half of the fitted maximal effect; on the % scale 0 is the no-effect control and ±100 the full control effect; nearly all actives have a fitted effect of over 80% in size
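Eu-cryptate anti-ADP/ADP-d2 competition gives a ratio inversely related to ADP. Enzyme at 25 nM was pre-exposed to compound for 10 min, then given 10 uM ATP for 30 min, 37°C throughout.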
Abeta yeast res: restores growth of yeast expressing A-beta42 peptide; yeast expressing A-beta42, growth rescue, OD600, 48 h; response scale: 0% DMSO, 100% iron-clioquinol control; Potency, µM (titrated, usually from 46.1 µM), most hits filed as activators; hit rate 0.063% among 410,000; AID 1347071; further: potency means the concentration at half of the fitted maximal effect; nearly all actives have a fitted effect of over 55% in size
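Yeast growth medium received pinned compounds, then yeast cells expressing toxic A-beta were added; plates incubated at 30 C for 48 hr. Growth read as absorbance at 600 nm, normalized to DMSO and equimolar FeCl3 plus clioquinol controls.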
FUS yeast rescue: suppressors of FUS proteinopathy in yeast; S. cerevisiae FUS-expressing, growth rescue, OD600, 24 h; Potency, µM (doses to about 76.6 µM), actives largely listed as activators; hit rate 0.24% among 390,000; AID 1347120;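 further: potency means the concentration at half of the fitted maximal effect; plate controls were DMSO vehicle for no effect and reference control for full effect; nearly all actives have a fitted effect of over 55% in size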
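Yeast expressing FUS under galactose induction, OD 0.005 in 2% galactose medium; compounds in a dilution series, 24 h at 30C. Growth rescue by absorbance at 600 nm; CP55940 positive control, DMSO negative.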
aSyn rescue: rescues yeast growth from alpha-synuclein toxicity. Yeast expressing alpha-synuclein, growth rescue, BacTiter-Glo, 24 h. Potency, µM (series often up to 46.1 µM), inactives show at the highest dose growth rescue (activation), most hits filed as activators. hit rate 0.14% among 370,000. AID 652106; further: potency means the concentration at half of the fitted maximal effect; % of control where 0% means no effect; nearly all actives have a fitted effect of over 65% in size
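Galactose-induced alpha-syn yeast (OD600=0.02, raffinose-pregrown) + pinned cpd, 24 hr, 30 deg C; growth by BacTiter-Glo luminescence. Growth restoration scores as activation.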
* marks the source's active call; other numbers are inactive results; i = inactive; ? = inconclusive; . = no result shown; ! = not active in a repeat. A selection: hits, their analogues and other compounds. The true share with any hit is near 2.3%. Unless noted, the call rests on the fitted dose curve; in most records, active means well fitted curve in the direction sought with a large enough effect; inconclusive means small, poorly fitted or top-dose-only effect, or another doubt; inactive means no such curve, though single readings can be large; an effect the other way counts as inactive or inconclusive.

SMILES	CCT modulator	TDP43 rescue	MmCpn inh	Abeta yeast res	FUS yeast rescue	aSyn rescue
O=[N+]([O-])c1cncc2[nH]cnc12	.	.	.	.	i	.
O=c1c2c(-c3ccc(Cl)cc3)csc2nc2n1CCC2	0	14µM*	1%	i	.	-3%
O=C(Cc1ccc(OCc2ccccc2)cc1)NO	.	.	.	.	.	4%
O=C(COC(=O)c1cccc(OC(F)F)c1)NC(=O)NC1CCCCC1	0	?	2%	?	i	3%
CC(=O)c1cnc2cc(-c3ccc(Cl)cc3)nn2c1C	-3	-8%	-1%	i	i	2%
CN(CC(=O)Nc1cccc(F)c1)C(=O)c1ccc(-c2ccc(Cl)cc2)o1	-2	22µM*	-3%	i	i	15%
Cc1ccc(C2C=C(c3ccc4c(c3)OCO4)Nc3ncnn32)cc1 (stereo not given)	0	13µM*	1%	i	i	10%
CC1CCC(NC(=O)c2ccc3c(c2)N(Cc2ccccc2)C(=O)c2ccccc2S3(=O)=O)CC1 (stereo not given)	.	11%	.	i	?	.
COc1ccc(C)cc1S(=O)(=O)Nc1ccc(F)c(Cl)c1	-5	18µM*	4%	i	i	4%
CC(NC(=O)c1ccc2c(c1)N(Cc1ccc(Cl)cc1)C(=O)c1ccccc1S2=O)c1ccccc1 (stereo not given)	.	-6%	.	i	25µM*	.
C#CCN1CC(N(C)CCOC(=O)CCCc2ccccc2)CS1(=O)=O (stereo not given)	.	.	.	.	i	.
COc1ccc(Cl)cc1NC(=O)c1c(C(=O)Nc2cccc(C)c2C)sc2nc(C)cc(=O)n12	.	20%	.	i	i	.
COc1ccc(Nc2cc(C)c3cc(NC(=O)c4cc(OC)cc(OC)c4)ccc3n2)cc1	.	0%	.	i	i	.
Cc1c(Cl)cccc1NS(=O)(=O)c1ccc(NS(=O)(=O)c2ccc3c(c2)OCCO3)cc1	.	20%	.	i	22µM*	.
CCC(C)NC(=O)c1sc2nc(C)c(C(=O)Nc3ccc(Cl)cc3)c(-c3ccc(Br)cc3)c2c1N (stereo not given)	.	6%	.	i	?	.
CC1CCN(C2=NC(=O)/C(=C/c3ccccc3F)S2)CC1	1	13µM*	-11%	i	i	8%
Cc1cc(C)c2c(CC(=O)O)coc2c1	-2	13µM*	1%	i	i	22%
C=CCn1c(C)cc(C(=O)COC(=O)c2cncc(Br)c2)c1C	-3	20µM*	-5%	i	i	19%
COc1ccc([N+](=O)[O-])cc1NC1C2CC3CC(C2)CC1C3 (stereo not given)	0	-2%	-3%	i	i	-20%
O=C1c2ccccc2NC(c2ccc(-c3ccc(F)cc3)o2)N1O (stereo not given)	.	.	0%	i	i	.
O=C(NNc1nc2cc3c(cc2s1)OCO3)c1ccc(F)cc1	2	22%	1%	i	i	1%
Fc1ccccc1-n1ncc2c1ncn1nc(Cc3ccccc3)nc21	.	10µM*	.	i	i	.
COc1ccc(OC)c(CN2C(=O)CSCC2(C)c2nnnn2C2CCCC2)c1 (stereo not given)	.	.	.	.	i	.
O=C(CSc1nnc(-c2cccnc2)n1Cc1ccco1)Nc1ccc(Cl)c(Cl)c1	.	.	.	.	i	.
O=C(CCSCc1ccccc1Cl)N1CCN(c2ccc(F)cc2)CC1	.	16µM*	.	i	?	.
SMILES	CCT modulator	TDP43 rescue	MmCpn inh	Abeta yeast res	FUS yeast rescue	aSyn rescue
Cc1ccc(/C(N)=N/OC(=O)c2ccc3ccccc3c2)cc1	-2	1.3µM*	-3%	i	i	-44%
OC(CN1C=CCc2ccccc21)c1ccc(Cl)cc1Cl (stereo not given)	.	.	.	.	.	-6%
CCOC(=O)c1cnc2ccc(OCC)cc2c1N(C)Cc1ccccc1	-5	22µM*	-5%	i	i	14%
O=C(c1ccc(COc2c(F)c(F)cc(F)c2F)o1)N1CCN(c2ccccc2)CC1	1	22µM*	-2%	i	i	3%
Clc1ccc(OCCn2cnc(Cl)c2Cl)cc1	-1	11µM*	2%	?	i	20%
O=C(C1COc2ccccc2O1)N1CCOCC1 (stereo not given)	-1	-19%	-5%	i	?	-3%
Cc1nc(-c2ccc(F)cc2)sc1CCNC(=O)c1ccc(OC(C)C)cc1	.	16µM*	.	i	i	.
O=C(Nc1ccc(C(F)(F)F)cc1)OC1CC2CC1[C@H]1CCCCN1[C@H]2Cc1ccccc1 (stereo not given in full)	.	.	.	.	i	.
O=C(COC(=O)c1nc(Cl)ccc1Cl)NCc1ccc(Cl)cc1	0	18µM*	1%	i	i	5%
COc1ccc2c(c1)OC[C@H]1[C@H]2N2C(=O)c3ccccc3NC(=O)[C@@]2(C)[C@H]1c1ccccc1	-2	28µM*	-6%	i	i	8%
Nc1cc(N)[nH]c(=S)n1	.	.	.	.	.	-2%
Cc1ccc(C)c(Nc2cc(C)nc(-c3ccccc3O)n2)c1	-1	14µM*	-2%	i	i	-17%
COc1ccc(CC(=O)N(Cc2ccccc2)c2ccccc2C(=O)Nc2cc(OC)ccc2OC)cc1	.	.	.	.	i	.
CCOC(=O)Nc1ccc(C(=O)/C=C/c2ccccc2)cc1	1	14µM*	0%	i	i	1%
CC(C)CC(COCc1cccc(C(F)(F)F)c1)N1CCN(C(=O)c2cccc(C(F)(F)F)c2)CCC1=O (stereo not given)	-3	25%	0%	i	?	22%
CC(/C=C/c1ccccc1)=N\NC(N)=S	-7	13µM*	0%	i	i	0%
Oc1ccc2ccccc2c1/C=C/c1ccc2c(Br)cc(Br)c(O)c2n1	-5	16µM*	.	i	.	?
Cc1ccc(C(=O)Nc2nc(-c3ccccn3)cs2)s1	-1	?	-4%	?	i	3.5µM*
